Out of some 330,000 compounds screened, about 4,900 (1.5%) were called active.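 Rule for the calls: active = inhibition above the mean inhibition across the screen plus 3 SD (cut at about 25% in these data); inactive = the rest.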 The sample as a whole holds a higher share of actives than the screen did.
What follows are compounds tested against Platelet-activating factor acetylhydrolase (Homo sapiens) (UniProt Q13093) (assay: pPAFAH enzyme inhibitors, primary screen, biochemical, fluorescence polarization, human (AID 463082;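 note: inhibitors block binding of the rhodamine activity-based probe so polarization drops; 0% = enzyme with DMSO and 100% = wells lacking pPAFAH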)). Details: recombinant pPAFAH, FP-rhodamine probe fluorescence polarization; at 3.39 µM; active compounds read high.
Chain of Platelet-activating factor acetylhydrolase (Homo sapiens) (Q13093 whole entry, looked up): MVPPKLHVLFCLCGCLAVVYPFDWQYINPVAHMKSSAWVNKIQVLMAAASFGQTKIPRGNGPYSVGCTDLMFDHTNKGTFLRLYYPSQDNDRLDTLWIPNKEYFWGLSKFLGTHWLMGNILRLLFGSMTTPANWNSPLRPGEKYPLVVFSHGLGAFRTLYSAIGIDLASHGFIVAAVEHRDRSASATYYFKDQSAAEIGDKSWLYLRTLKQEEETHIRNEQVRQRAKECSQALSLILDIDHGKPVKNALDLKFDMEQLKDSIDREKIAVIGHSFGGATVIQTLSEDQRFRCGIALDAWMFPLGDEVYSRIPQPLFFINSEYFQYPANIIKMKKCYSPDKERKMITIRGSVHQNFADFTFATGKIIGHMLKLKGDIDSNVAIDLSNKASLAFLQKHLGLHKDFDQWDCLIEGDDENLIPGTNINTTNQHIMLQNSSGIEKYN

Row | SMILES | inhibition
1 | C/C(=N/O)c1ccc2ccc3ccccc3c2c1 | 1.83% (inactive)
2 | CN1CCN(Cc2ccc(OC(F)(F)F)cc2)CC1 | -4.99% (inactive)
3 | O=C1CC(=O)N(Cc2ccccc2)C(=O)N1CCCCCCN1C(=O)CC(=O)N(Cc2ccccc2)C1=O | 41.3% (active)
4 | CN(C)c1ccc(/C=C2\CC3C4CC=C5CC(O)CCC5(C)C4CCC3(C)C2=O)cc1 (stereo not given) | 3.94% (inactive)
5 | Cc1ccccc1N1C(=O)NC(=O)/C(=C\c2cc(C)n(C)c2C)C1=O | -0.82% (inactive)
6 | Cn1cc(C(=O)OCC(=O)N2CCCC2)c2ccccc21 | -2.21% (inactive)
7 | O=C1NC(=O)N(c2ccccc2)C(=O)/C1=C/c1ccc([N+](=O)[O-])s1 | 58% (active)
8 | O=c1[nH]c(CN2CC=C(c3ccccc3)CC2)nc2scc(-c3cccs3)c12 | 8.85% (inactive)
9 | C=Cn1ccnc1P(=S)(c1cc(N(CC)CC)ns1)c1nccn1C=C | -4.36% (inactive)
10 | O=C(CN1CCCC1=O)NCCc1ccccc1 | 6.04% (inactive)
11 | Cc1ccccc1NC(=O)COC(=O)c1cc(C)n(C2CC2)c1C | 3.84% (inactive)
12 | O=C(COC(=O)Cc1ccccc1)Nc1ccc(F)cc1 | 23.1% (inactive)
13 | Cc1nn(-c2ccccc2)c(C)c1NC(=O)COC(=O)Cc1ccccc1 | 46.5% (active)
14 | COc1ccc(N2C(=O)/C(=C/c3ccco3)C(=O)NC2=S)cc1 | 39.7% (active)
15 | COc1ccccc1NC(=O)N1C[C@@H]2C[C@@H](C1)c1cccc(=O)n1C2 | 5.55% (inactive)
16 | COC(=O)C1=C(c2cc3ccccc3s2)C[C@@H]2CC[C@H]1N2C(=O)NC(C)C | 4.37% (inactive)
17 | COc1ccc(CN2C(=O)NC(=O)/C(=C\c3ccc(OC)c(OC)c3OC)C2=O)cc1 | 2.22% (inactive)
18 | COc1cccc(N2C(=O)NC(=O)/C(=C\c3cn(C)c4ccccc34)C2=O)c1 | 0.95% (inactive)
19 | COc1cccc(C(=O)N2C[C@H]3C[C@@H](C2)c2cccc(=O)n2C3)c1 | 3.04% (inactive)
20 | CCOC(=O)C1CN(C)CCC1=O (stereo not given) | 4.48% (inactive)
21 | NCCc1ccc(S(=O)(=O)F)cc1 | 59.5% (active)
22 | O=[N+]([O-])c1ccc(C2C3C(c4ccccc4)=NC4(CCCCC4)N32)cc1 (stereo not given) | 6.5% (inactive)
23 | COC(=O)C1=C(c2ccc(C(C)=O)cc2)C[C@@H]2CC[C@H]1N2C(=O)NCCNC(C)=O | 3.68% (inactive)
24 | CC(C)(C)c1ccc(CN2C(=O)CN=C(c3ccccc3)c3ccccc32)cc1 | -2.71% (inactive)
25 | CSc1nc2ccc(C)cc2c(=O)n1-c1cccnc1 | -1.83% (inactive)

Reference: PubChem BioAssay AID463082 (The Scripps Research Institute Molecular Screening Center, 2010)
